Compounds with a hit are over-represented: about 3.9% of the library has one in this group of screens.
HSF1 inh – HSF1 inhibition | NIH3T3-HGL HSE-luciferase, MG132-induced, luminescence 8 h; active compounds read low | 300,000 tested, 0.77% active | activity change, negative = inhibition, % at 7.5 µM (by protocol);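 active means more than half of replicate wells show activity change below -50%, luminescence cut by over half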;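 further: luciferase reports HSF-1 transcriptional activity via heat shock element; 0% = median of DMSO wells and -100% = zero luminescence signal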
HSF-1 act – increases HSF-1 driven luciferase reporter signal; NIH3T3-HGL HSF-1 luciferase reporter, MG132, 8 h; 100% = twice DMSO control signal; activation, % at 9 µM; 300,000 tested, 1.7% active; AID 504408;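 active means mean replicate activation of at least 50% with a set share of replicates each reaching 50%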;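 further: 0% = median of the neutral control wells and 100% = twice that signal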
esBAF inh – blocks esBAF chromatin remodeling in mouse ES cells; reporter increase, % at 12.5 µM; Bmi1-luciferase knock-in reporter, 24 h; 100% = twice the neutral-well signal; 350,000 tested, 2% active; in the data active means activation above about 40%;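 further: 0% = median of the plate's neutral control wells and 100% = double that signal; a rise in the Bmi1 reporter signal indicates esBAF inhibition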
MITF TRPM1 HTS – activators of MITF-driven TRPM1 promoter activity in SK-MEL-5 cells; 300,000 tested, 0.75% active; AID 588334; SK-MEL-5 TRPM1-promoter luciferase, 24 h; % of positive control, neutral wells = 0; activation, % at 12.5 µM;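 active means mean activation of at least 80% with every replicate also reaching 80%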;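 further: 0% = neutral control wells and 100% = parthenolide positive control wells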
Wnt act – Wnt/beta-catenin pathway activation. Wnt/beta-catenin reporter cell assay, activator, plate reader. activation, % at 9.35 µM. 300,000 tested, 1.2% active. AID 743398; in the data active means activation above about 30%, passing the limit was not always enough;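 further: 0% = neutral control wells and 100% = positive control wells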
* hit, by the source's call; u = inconclusive; x = not tested or not shown.

SMILES	HSF1 inh	HSF-1 act	esBAF inh	MITF TRPM1 HTS	Wnt act
CC1CCN(C(=O)CSc2ccc(-c3ccc4c(c3)OCCO4)nn2)CC1	-3	8	19	x	7
C(#Cc1ccccc1)Cn1nnc2ccccc21	5	26	60*	86*	x
N/C(=N\OC(=O)CC1CCCCC1)c1ccc(Br)cc1	-1	4	x	27	-1
CCc1cc(SC#N)cc(C)c1NC(=O)CCl	71	113*	x	-5	3
CC1(C)CC(=O)c2sc(N3CCCCC3)nc2C1	26	25	51*	50	x
CN(C)/C=N/C(=S)Nc1cc(Cl)cc(Cl)c1	-2	-1	3	-16	10
O=C(Nc1ccccc1C(=O)N/N=C/c1ccncc1)c1ccccc1	4	-17	26	9	-3
COc1ccc(NC(=O)Nc2ccc3c(c2)CCC3)cc1	21	33	52*	105*	13
COc1cccc(NC(=O)N[C@H]2CC[C@@H](CC(=O)NCc3ccncn3)O[C@@H]2CO)c1	x	x	-2	x	x
COc1ccc2cc3c(N)c(C(=O)N4CCCC4)sc3nc2c1	18	25	x	x	x
CN(C)c1ccc(C(=O)N2CCCC(N3CCN(Cc4ccc5c(c4)OCO5)CC3)C2)cc1 (centres undefined)	-10	-5	-2	5	-1
O=C(Nc1cccc(Cl)c1)c1cnc[nH]1	11	22	58*	71	19
Cc1occc1C(=O)N=Nc1c(O)[nH]c2ccc(Br)cc12	20	50*	x	x	x
Cc1noc(C)c1NC(=O)Nc1ccc2c(c1)CC(=O)N([C@H](C)CO)C[C@H](C)[C@H](CN(C)Cc1ccc(Cl)c(Cl)c1)O2	x	x	-1	x	x
CC(=O)Nc1ccc2c3c(cccc13)CC2	-1	-1	-3	x	0
CCCOc1ccc(-c2nnc(N)s2)cc1	12	18	u	60	36*
CCOC(=S)SCC(=O)Nc1nc(-c2ccccc2)cs1	35	67*	x	-37	-8
O=C(c1cnn(-c2ccccc2)c1)c1cc(F)ccc1O	9	16	89*	66	14
Cc1noc(C)c1NC(=O)N(C)C[C@@H]1Oc2ccc(NC(=O)c3ccncc3)cc2C(=O)N([C@H](C)CO)C[C@H]1C	x	x	1	x	x
CCN(CC)S(=O)(=O)c1ccc(C)c(NC(=O)CNc2cccc(S(=O)(=O)N3CCOCC3)c2)c1	-2	-14	12	-5	-2
COCCn1c(C)cc(C(=O)CSc2nc3ccccc3s2)c1C	x	x	-52	-8	-2
Clc1ccc(/C=N/Nc2ncnc3ccccc23)cc1Cl	16	2	74*	x	u
CN(C(=O)CCNC(=O)Cn1cnc2ccccc2c1=O)c1ccccc1F	-89*	-91	-3	-8	0
CSc1ccccc1NC(=O)c1cc(C)on1	-3	-10	4	-9	x
O=[N+]([O-])c1nn(-c2ccccc2)n(O)c1=NCc1ccc2c(c1)OCO2	2	1	2	5	-12
SMILES	HSF1 inh	HSF-1 act	esBAF inh	MITF TRPM1 HTS	Wnt act
COC(=O)c1ccc(CSc2nc3ccccc3s2)o1	16	26	47*	63	3
Cc1ccc(-c2cc(C(=O)NCCCN3CCOCC3)no2)cc1	-76*	-79	-73	-23	-5
Cc1nn(C)cc1/C=N\NC(=O)c1ccc2c(c1)c(C)c(C)n2Cc1ccccc1	99	128*	0	13	-2
COC(=O)c1sccc1NC(=O)Nc1ccc(C(C)=O)cc1	x	x	26	11	-3
CCCOc1ccc(-c2cc(C(F)(F)F)c(C#N)c(SCC(=O)O)n2)cc1	5	6	x	-19	-2
CC(C)c1ccc(NC(=O)CNC(=O)Cn2cnc3ccccc3c2=O)cc1	-83*	-86	x	12	-5
CN1c2ccsc2/C(=N/Nc2ccc(F)cc2)CS1(=O)=O	8	31	64*	16	12
Cc1cccc(/N=C/c2nc(-c3ccccc3Br)oc2O)n1	45	91*	10	56	12
OCCN=c1cc(-c2ccccc2)oc2ccc(Cl)cc12	13	17	46*	65	18

Source: PubChem BioAssay
